# Experimental data taken from the OligoGym collection.
# Target: RNF219
# Experiment: pooled miR-30 sensor sort-seq; sequence = guide strand
# Settings: shRNA
# Also: reference of the scale not given here.
row,Sequence,sensor-assay potency score (higher = more potent)
1,ATACTTATCACTTCGTTCCAGG,-0.456
2,TCTGTTATCAACTTCAGCCTTC,0.456
3,TACTTGTATCTGTCACATCTAA,-0.451
4,TTCACTTGAATTTTTTAGCTGT,0.783
5,TAGCTTATCCACATCATCTTTC,-0.402
6,TTGATCTGTGACTCCAAGCTGA,0.034

# Target: RNF41
# Experiment: as above
# Settings: shRNA
row,Sequence,sensor-assay potency score (higher = more potent)
1,TAGCGTCGGTTCATCTGTCTAG,0.0647
2,TTCAGCTGACGTCTTCTCCAGC,-0.881
3,TAGTTCTCATAGTAGCGTCGGT,-0.784
4,ATCTGTCTAGTCTCTAGTGTGG,-0.878
5,TCATCTGTCTAGTCTCTAGTGT,-0.527
6,AAGATCTTCGTCAACATCCCCC,-0.164
7,ATCTTCGTCAACATCCCCCTGG,-0.316
8,TCTGATTTCCATCTCTTCCTGA,0.105
9,TTTGACAACATGTTCCGCATGA,0.502
10,AACATGTTCCGCATGATCCGAG,-0.3
11,TAATTTATAGACATTTTAGGGG,0.0646

# Target: RNMTL1
# Experiment: as above
# Settings: shRNA
row,Sequence,sensor-assay potency score (higher = more potent)
1,TTGTGAAACTTCATCACTCGTT,0.595
2,TTTCCTGTAACTGTATGACGGC,-0.465
3,TTTACTATTGTCATTACACTGC,-0.096
4,TGATGCTTCAGGAACTTTCTGG,-0.0145
5,TTATTAGACATCTCAGCCTGGG,-0.331
6,TTGTCAGCCACATAGACCCGAG,-0.82
7,TTTATTAGACATCTCAGCCTGG,0.616
8,TTCTGTTCCACCACCTCTCCGG,-0.00954
9,TTATTGATAATGGGCATCCGGA,-0.992
10,TAGCTTTATTAGACATCTCAGC,-0.834
11,TTGGTGAGTAACACTTTGCTGC,-0.11
12,TACTATTGTCATTACACTGCTC,0.0183

# Target: RNPC3
# Experiment: as above
# Settings: shRNA
row,Sequence,sensor-assay potency score (higher = more potent)
1,TATATCAAACATGATCCGCTGT,0.81
2,TTCTCTAGAAATTCTGCCCTTT,-0.078
3,TTCTTGAACATGTTTAGCTAAA,-1.09
4,TATTGTTTTAGGTCTTTTGGGC,-0.105
5,TTCCTCACAATTTTGTTCCTTT,1.11
6,TTTCTTGAACATGTTTAGCTAA,-0.355
7,TTTGCTAGGATTGTGCTGGAAG,-0.549
8,TTAAATACACTTTCAAAGCTGT,0.272
9,TTCTTTATCATCTTCGACAGGG,0.314
10,TTTTTCTTTATCATCTTCGACA,-0.554
11,TTGGTCTAGCAGATCGAGCAAA,-1.03
